According to PubChem BioAssay AID2279 (Southern Research Specialized Biocontainment Screening …, 2010):
Entries with a potency or affinity are not part of this list. Activity calls are given as the source filed them. No rule for the calls is given here.

Assay: CCR5-tropic HIV-1 fusion blockers – cell-based, CCR5-tropic Env, dose response (AID 2279)
Settings: CCR5-tropic HIV-1 Env, reporter read-out; series mostly up to 50 µM

outcome, inactive:
Cc1cc(N2C(=O)C(O)=C(C(=O)c3cc4ccccc4o3)C2c2ccc(Cl)cc2)no1 (stereo not given)
CCCCCCc1c(C)c2ccc(OCC(=O)N[C@@H](Cc3ccccc3)C(=O)O)cc2oc1=O
O=C(Nc1cccc(C(F)(F)F)c1)c1cccc(NS(=O)(=O)c2ccc(O)c(C(=O)O)c2)c1
O=C(O)CSCC(=O)N(Cc1ccccc1)c1nc(-c2ccccc2)c(-c2ccccc2)s1
O=c1[nH]c(=S)[nH]c2c1C(c1ccc(Br)cc1)c1c([nH]c(=S)[nH]c1=O)O2
Cc1ccc(-c2cc(C(=O)Nc3ccc(S(=O)(=O)Nc4onc(C)c4C)cc3)c3ccccc3n2)cc1
COc1cc(/C=C2\C(=N)N3N=C(S(C)(=O)=O)SC3=NC2=O)cc(OC)c1OCCOc1ccc(C)cc1
CCOC(=O)c1sc2nc3c(SCCC(=O)O)cc(C(=O)c4cc(OC)ccc4O)cn3c(=O)c2c1C
Cc1cccc(S(=O)(=O)Nc2nc3ccccc3nc2Nc2cccc(C(=O)O)c2)c1
CCc1nnc(NS(=O)(=O)c2ccc(NC(=S)NC(=O)/C=C/c3ccc(F)cc3)cc2)s1
CCCCCNC(=O)c1ccc2c(=O)[nH]c3c(C(=O)NCC4CCCO4)sc(=S)n3c2c1 (stereo not given)
COc1cccc(-c2coc3c(C)c4oc(=O)c(CCC(=O)O)c(C)c4cc23)c1
O=C(O)c1ccc(N/N=C/c2ccc(-c3cccc(Cl)c3)o2)cc1
O=C1NN(c2ccc(F)c(Cl)c2)C(=O)/C1=C\c1cccc(OC(=O)c2cccs2)c1
Cc1cc(/C=C2\C(=N)N3N=C(S(C)(=O)=O)SC3=NC2=O)c(C)n1Cc1ccccc1
O=C(Nc1ccc(Br)cc1C(=O)O)c1ccc2c(c1)C(=O)N(Cc1ccccc1)C2=O
O=C(O)c1ccc(NS(=O)(=O)c2ccc3c(c2)C2C=CCC2C(c2ccccc2F)N3)cc1 (stereo not given)
O=C(O)CN1C(=O)/C(=C\c2cc(Br)ccc2OCc2ccc(F)cc2)SC1=S
Cc1cccc(OCC(=O)Nc2ccc(C(=O)Nc3ccccc3C(=O)O)cc2)c1C
CCOc1cc(/C=C2/C(=N)N3C(=NC2=O)SN=C3S(C)(=O)=O)ccc1OS(=O)(=O)c1ccccc1
COc1cc(C(c2c(C(=O)O)[nH]c3ccccc23)c2c(C(=O)O)[nH]c3ccccc23)ccc1OCc1ccccc1
C=CC#CC[N+]1(CC#Cc2ccccc2)CCOCC1
O=C(NN1C(=O)/C(=C/c2ccc(O)c([N+](=O)[O-])c2)SC1=S)c1ccccc1Cl
CCS(=O)(=O)C1=NN2C(=N)/C(=C\c3ccc(OS(=O)(=O)c4ccccc4)c(OC)c3)C(=O)N=C2S1
COc1cc(/C=C2\C(=N)N3N=C(S(C)(=O)=O)SC3=NC2=O)cc(OC)c1OCCOc1ccccc1C
O=C(O)c1cc(-c2ccc(/C=N/Nc3ccc(Cl)cc3)o2)ccc1Cl
Cc1cn2c(N)c(C=C3C=C(Cl)C(=O)C(Cl)=C3)c(=O)nc2s1
CCOC(=O)c1sc(N2C(=O)C(O)=C(C(=O)c3ccco3)C2c2cccc([N+](=O)[O-])c2)nc1C (stereo not given)
COc1ccc(/C=N/NC(=O)c2[nH]c3ccc(Br)cc3c2-c2ccccc2)c(C(=O)O)c1OC
O=C(O)c1ccccc1NS(=O)(=O)c1ccc(NNC(=S)Nc2ccc(OC(F)F)cc2)c([N+](=O)[O-])c1
O=C(O)CN1C(=O)/C(=C\c2cc(Br)ccc2OCc2ccc([N+](=O)[O-])cc2)SC1=S
O=C(NC(=S)Nc1ccccc1C(=O)O)c1ccc(-c2ccc(Br)cc2)o1
COc1ccc(C(=O)Nc2ccc(/C(C)=N/NC(=O)c3ccncc3)cc2)cc1
NS(=O)(=O)c1cc(C(=O)NC2CCSc3ccccc32)ccc1Cl (stereo not given)
CCCOc1ccc(C(=O)NNC(=S)NC(=O)c2cc(-c3ccccc3)nc3ccccc23)cc1
